Source: PubChem (several laboratories)
Rows were chosen to be rich in hits. Some 4.2% of all compounds tested hit in one or more screens of this group.
TIM10 inh: growth inhibitors of TIM10 yeast strain. S. cerevisiae TIM10 strain growth, BacTiter-Glo luminescence, 24 h. inhibition, % at 10 µM. 1.4% of 330,000 active. AID 463195;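 active = inhibition of 40% or more at the single tested concentration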;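 note: wild-type TIM10 isogenic control strain grown at permissive 25 °C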
tim23-1 inh: tim23-1 yeast growth inhibition | S. cerevisiae tim23-1 growth, BacTiter-Glo luminescence, 24 h | 1.3% of 330,000 active | inhibition, % at 20 µM;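 active = growth inhibition of the mutant yeast at or above 50%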;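 note: temperature-sensitive mutant grown at 25 °C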
tim10-1 inh: inhibits growth of tim10-1 mutant yeast | S. cerevisiae tim10-1 ts strain growth, BacTiter-Glo, 24 h | inhibition, % at 20 µM | 2.2% of 330,000 active | AID 463190;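 active = inhibition of at least 40%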;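 note: mutant grown at 25 °C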
NALP3 yeast inh: NALP3 inhibition in yeast. Yeast reconstituted NLRP3/ASC/caspase-1, beta-gal luminescence, 24 h. inhibition, % at 10 µM. 0.39% of 330,000 active;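 active = inhibition of 50% or more; inactive = inhibition below 50%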
NALP1 inh: inhibitors of NALP1 inflammasome in yeast; S. cerevisiae NALP1/ASC/caspase-1 growth, X-gal OD620, 72 h; inhibition, % at 10 µM; 0.61% of 280,000 active; AID 2071; in the data active = inhibition mostly above about 24%, no sharp cut-off; inactive = mostly below about 32%
V-ATPase pHluor: yeast V-ATPase proton transport regulation by pHLuorin. response, % at 10 µM. S. cerevisiae, pHLuorin cytosolic pH fluorescence. 0.37% of 350,000 active. AID 504577; in the data active = response mostly above about 7.3%, no sharp cut-off; inactive = mostly below about 5.4%; note: actives read high
NALP3 confirm: NALP3 inhibition confirmation in yeast | shares compounds with NALP3 yeast inh | yeast expressing human NALP3, luminescence | inhibition, % at 10 µM | 81% of 1,300 active | AID 435006; in the data active = inhibition above about 48%
Casp1 ASC ctr: counter-screen for NALP3 inhibitors: yeast caspase-1-ASC | shares compounds with NALP3 yeast inh | yeast expressing Caspase-1-ASC, luminescence counter screen | inhibition, % at 10 µM | 66% of 1,000 active
NALP3 retest: confirmation retest of NALP3 inhibitors in yeast; yeast expressing human NALP3, luminescence read-out; 53% of 1,000 active; AID 488794; shares compounds with NALP3 yeast inh; inhibition, % at 10 µM
tim10-1 conf: confirmation of tim10-1 mutant yeast growth inhibitors; shares compounds with tim10-1 inh; inhibition, % at 20 µM; S. cerevisiae tim10-1 ts strain growth, BacTiter-Glo, 24 h; 56% of 7,400 active;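 active = inhibition of yeast growth at or above a set limit in either of two repeat tests at 20 µM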;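 note: tim10-1 mutant grown at permissive 25 °C to find synthetic lethal compounds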
Each line names hits and unclear results; the compound was inactive in the other large screens (follow-up assays come after a bar, where shown). Cut-off read from the data, not from the text of the source, unless noted: active = inhibition above about 50%; inactive = the rest.

COCc1ccc(CN2CCCC(C(=O)Nc3ccc(-c4cscn4)cc3)C2)o1 (configuration not stated)	none
O=C1/C(=C/c2ccc(N3CCOCC3)o2)SC(=Nc2ccccc2)N1CCc1c[nH]c2ccccc12	NALP3 yeast inh 68 | NALP3 confirm 77
OC1CCN(c2cc(-c3ccccc3)nc3cc(-c4ccc(F)cc4)nn23)CC1	none
CC(C)N(Cc1ccccc1)C(=O)C1CCCN(c2ncnc3c2nc2n3CCCCC2)C1 (configuration not stated)	none
N#Cc1c2ccc(O)cc2n2ccccc12	none
CCC(=O)N1CCN(CCN=CC2=C(O)CC(c3cccs3)CC2=O)CC1 (configuration not stated)	NALP3 yeast inh 55.7 | NALP3 confirm 55.9 | Casp1 ASC ctr inactive | NALP3 retest inactive
COc1cc(Cl)c(S(=O)(=O)N2CCCC2)cc1Cl	NALP3 yeast inh 66.4 | NALP3 confirm 70.1
O=C(CCN1CCc2ccccc2C(c2ccccc2)C1)c1ccc2c(c1)OCCO2 (configuration not stated)	tim10-1 inh 56, NALP1 inh 70 | tim10-1 conf 56
Cn1c(O)c(N=NC(=O)C2COc3ccccc3O2)c2ccccc21 (configuration not stated)	none
CCN(CC)c1ccc(Nc2nc(Cl)ncc2Br)cc1	NALP3 yeast inh 53.5 | NALP3 confirm 63.6 | Casp1 ASC ctr 54.4 | NALP3 retest inactive
CCC(=O)Nc1ccc(NC(=O)CSc2nnnn2C2CCCC2)cc1C	none
COc1ccc(C(=O)Oc2ccc[nH]c2=O)cc1	none
O=C(COc1ncnc2ccccc12)c1ccc2c(c1)OCCO2	NALP3 yeast inh 53.0 | NALP3 confirm 69.4 | Casp1 ASC ctr inactive | NALP3 retest inactive
O=C1NCCCN1C1OC(CO)C(O)C1O (configuration not stated)	none (no result: TIM10 inh, tim23-1 inh, tim10-1 inh, NALP3 yeast inh, NALP1 inh)
O=C(CCl)N(c1ccccc1)c1c[nH]c2ccccc12	none
c1ccc2c(c1)CSc1ccccc1N2	NALP3 yeast inh 53 (no result: NALP1 inh) | NALP3 confirm inactive
CCOC(=O)Cc1csc(NC(=O)c2cccc([N+](=O)[O-])c2)n1	NALP3 yeast inh 59.3 | NALP3 confirm 76.5 | Casp1 ASC ctr 69.5 | NALP3 retest 51.1
CCN1C[C@@H]2[C@@H]3C(=O)N(Cc4ccccc4)C(=O)[C@@H]3[C@](Cc3ccccc3)(C1=O)N2C(=O)c1ccc(C)cc1	none (no result: TIM10 inh, tim23-1 inh, tim10-1 inh, NALP3 yeast inh, NALP1 inh)
COc1ccc(CNc2nc3nc(C)c(Cl)c(C)n3n2)cc1	none
O=S(=O)(c1cccc(-c2csc(-c3cccnc3)n2)c1)N1CCOCC1	none (no result: NALP1 inh)
CCN(CC)S(=O)(=O)c1ccc(N2CCCC2)c(NC(=O)c2ccc(N3CCCC3=O)cc2)c1	none (no result: NALP1 inh)
C=Cc1ncc(OC)c2c1[nH]c1ccccc12	tim10-1 inh 43.7, NALP3 yeast inh 60.1 (no result: NALP1 inh) | NALP3 confirm 73.8 | Casp1 ASC ctr 80.8 | NALP3 retest 63.6 | tim10-1 conf 37.5
O=C(COc1ncnc2scc(-c3ccccc3)c12)NCCN1C(=O)CSC1=O	none (no result: V-ATPase pHluor)
S=c1[nH]nc(COc2cccc3ccccc23)n1Cc1ccccc1	none (no result: NALP1 inh)
Cc1ccc([N+](=O)[O-])cc1N=Nc1c(-c2ccc([N+](=O)[O-])cc2)[nH]n(C(N)=S)c1=O	none (no result: TIM10 inh, tim23-1 inh, tim10-1 inh, NALP3 yeast inh)
CC(O)/C=C/c1ccc2ccccc2n1 (configuration not stated)	tim10-1 inh 48.7, NALP3 yeast inh 50.5 | NALP3 confirm 69.6 | Casp1 ASC ctr inactive | NALP3 retest inactive | tim10-1 conf 35.4
Cc1ccc(NC(=O)c2nc(S(=O)(=O)Cc3ccccc3)ncc2Cl)cc1	NALP3 yeast inh 55.2 | NALP3 confirm 68.2 | Casp1 ASC ctr inactive | NALP3 retest 53.0
CCOc1ccc(N2C=Nc3ccc(OCC)cc3C2)cc1	tim10-1 inh 42.3, NALP3 yeast inh 58.6 | NALP3 confirm 60.6 | Casp1 ASC ctr 60.0 | NALP3 retest 51.4 | tim10-1 conf inactive
COc1ccc(CCNC(=O)[C@H](C)N2C(=O)N3CCc4c([nH]c5ccccc45)[C@@]3(C)C2=O)cc1	none
COc1ccccc1C(=O)Oc1cc(N)n(S(=O)(=O)c2ccccc2)n1	none | tim10-1 conf inactive
Cc1nc2ccc(Nc3nc4cc(S(=O)(=O)N5CCOCC5)ccc4o3)cc2s1	tim10-1 inh 44.6 | NALP3 confirm inactive | Casp1 ASC ctr inactive | NALP3 retest inactive | tim10-1 conf 33.8
O=C(/C=C/c1ccccc1Br)c1ccc2c(c1)OCO2	NALP3 yeast inh 62 | NALP3 confirm 60 | Casp1 ASC ctr inactive | NALP3 retest inactive
CCOC(=O)C1CCN(C(=O)c2cc(S(=O)(=O)N3CCc4ccccc43)ccc2OC)CC1	none (no result: NALP1 inh)
Cc1sc(NC(=O)c2ccco2)c(C(Nc2ccccn2)c2ccccc2)c1C (configuration not stated)	none | tim10-1 conf inactive
O=C(c1ccccc1)c1cccc(C(=O)c2ccccc2)c1	NALP3 yeast inh 56 (no result: NALP1 inh) | NALP3 confirm 58 | Casp1 ASC ctr 54 | NALP3 retest 51
Cc1cccc(NCC(=O)N/N=C\c2ccc[nH]2)c1	none (no result: NALP1 inh)
O=C(Nc1ccc(-c2nc3ccccc3o2)cc1)C1CCCO1 (configuration not stated)	NALP3 yeast inh 55.5 | NALP3 confirm 72.5 | Casp1 ASC ctr 60.2 | NALP3 retest inactive
COc1ccccc1NC(=S)N1CCN(c2ccccn2)CC1	none
C=C1CCN(Cc2ccccc2)S(=O)(=O)c2ccccc21	NALP3 yeast inh 51.5 | NALP3 confirm 66.5 | Casp1 ASC ctr inactive | NALP3 retest inactive
CC1(C)CC(=O)C2=C(C1)OC1=C(C(=O)CC(C)(C)C1)C2c1ccc(O)cc1O	tim10-1 inh 44.4, NALP3 yeast inh 56.1 | NALP3 confirm 55.8 | Casp1 ASC ctr 57.2 | NALP3 retest inactive | tim10-1 conf 35.4
CCN(C(=O)CSc1n[nH]c(N)n1)C1CCCCC1	none (no result: NALP1 inh)
COc1cc(S(=O)(=O)N2CCCC2)c(C)cc1C	NALP3 yeast inh 59.8 | NALP3 confirm 77.0 | Casp1 ASC ctr 57.7 | NALP3 retest inactive
Cc1ccc(OCC(=O)N/N=C\c2cn(C)c3ccccc23)c([N+](=O)[O-])c1	tim10-1 inh 41 | tim10-1 conf inactive
Cc1ccc(C(=O)NC(=C(Cl)Cl)S(=O)(=O)c2ccc(Cl)cc2)cc1	NALP3 yeast inh 57 | NALP3 confirm inactive | Casp1 ASC ctr inactive | NALP3 retest inactive
